# MCF10A rerep: induces DNA re-replication in MCF 10a normal breast cells; MCF 10A DNA re-replication, Hoechst nuclear intensity, 48 h; Potency, µM (doses to about 46.1 µM), for the others: at the top dose activity, positive = re-replication, hits mostly activators; 350,000 compounds, 2.9% hits; note: % of control where 0% means no effect; nearly all actives have a fitted effect of over 50% in size
# KB-3-1 tox: kills parental KB-3-1 adenocarcinoma cells | KB-3-1 viability, CellTiter-Glo ATP luminescence, 72 h | Potency, µM (doses to about 46.1 µM), most hits filed as cytotoxic | 400,000 compounds, 1.4% hits; note: % is set by controls: 0 for no effect and ±100 for the full control effect; nearly all actives have a fitted effect of over 60% in size
#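 Screening of KB-3-1 cells (DMEM, 10% FBS, phenol-red free) ran from lowest to highest compound concentration; after 72 h at 37 °C viability was read luminescently and curves fitted.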
# KB-V1 cytotox: kills drug-selected multidrug resistant KB-V1 cells. Potency, µM (series often up to 46.1 µM), hits mostly cytotoxic. 400,000 compounds, 3.4% hits. KB-V1 MDR cells viability, CellTiter-Glo, 72 h; note: % is set by controls: 0 for no effect and ±100 for the full control effect; nearly all actives have a fitted effect of over 60% in size
#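 Drug-selected KB-V1 cells, grown in DMEM lacking phenol red with 10% FBS, receive compound titrations; after three days at 37 degrees C, surviving cell ATP is quantified by CellTiter-Glo luminescence and responses normalized and curve-fitted.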
# HT1080NT lethal: kills 2HG-producing HT-1080-NT fibrosarcoma cells | HT-1080-NT fibrosarcoma viability, CellTiter-Glo ATP luminescence, 48 h | Potency, µM (titrated, usually from 46.1 µM), for the others: at the highest dose activity, negative = less viability, most hits filed as cytotoxic | 360,000 compounds, 1.6% hits | AID 686970;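 note: NT is the 2HG producing partner of a matched IDH1 knockdown line; 0% = DMSO-treated cells and -100% = media-only wells without cells; nearly all actives have a fitted effect of over 55% in size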
#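 A 48-hour cytotoxicity screen used HT-1080-NT cells plated 2 hours before compound delivery. ATP-based CellTiter-Glo luminescence measured viability, normalized to DMSO and no-cell controls.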
# SW480 rerep: induces DNA re-replication in SW480 colon adenocarcinoma cells | SW480 DNA re-replication, Hoechst DNA content imaging, 48 h | Potency, µM (highest dose often 46.1 µM), for inactives: at the top dose re-replication activation, actives largely listed as activators | 340,000 compounds, 1.8% hits | AID 624297; note: % of control where 0% means no effect; nearly all actives have a fitted effect of over 55% in size
#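 First, 250 cells per well were seeded. Next, compound or vehicle (23 nL) was pinned in, plates sat 48 hr at 37 C. Finally Hoechst was added for 40 min before fluorescence scanning.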
# HT1080 IDH1KD tx: toxicity to HT-1080 IDH1 knockdown cells (counter line). Potency, µM (doses to about 46.1 µM), for the others: at the top dose activity, negative = toxicity, usual class: cytotoxic. AID 686971. HT-1080 IDH1 knockdown viability, ATP luminescence, 48 h. 360,000 compounds, 2% hits;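 note: 0% = DMSO wells and -100% = cell-free medium wells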
#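 Cytotoxicity counter-line: IDH1KD HT-1080, 48 h, CellTiter-Glo. Curves classed by r2, magnitude and activity.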
# * = called active by the depositor; i = inactive; ? = inconclusive; . = no result given; [ ] = remark or other dose. Only some compounds are listed: those with a hit (about 7.9% of all), similar ones and a draw of the others. Calls come from the whole dose curve; as a rule, active = well fitted curve in the direction sought with a large enough effect; inconclusive = small, poorly fitted or top-dose-only effect, or another doubt; inactive = no such curve, though single readings can be large; an effect the other way counts as inactive or inconclusive. Potency is the fitted concentration of half-maximal effect.
SMILES,MCF10A rerep,KB-3-1 tox,KB-V1 cytotox,HT1080NT lethal,SW480 rerep,HT1080 IDH1KD tx
OCCN1CCN(CC(O)COc2ccc(Cl)cc2)CC1 (stereo not given),?,i,i,-1.0%,2.8%,2.3%
O=C(NCCc1ccccc1)c1ccc2c(c1)N(Cc1ccc(Cl)cc1)C(=O)CS2,.,23.1µM*,i,.,.,.
O=C(O)/C=C/C(=O)Nc1nc(-c2ccc3ccccc3c2)cs1,21.4%,i,i,2.2%,4.6%,-0.6%
COc1ccc(F)cc1C(=O)C1CCCN(Cc2cn(C)c3ccccc23)C1 (stereo not given),9.2µM*,i,i,?,14.6µM*,?
CCC(C)(C)n1nnnc1CN(Cc1cc2cc(OC)ccc2[nH]c1=O)C1CCCC1,5.8µM*,i,18.4µM*,-19.3%,?,-25.4%
Cn1c(=O)n(-c2ccc3c(c2)OCO3)c2nc(-c3ccccc3)nc(C(N)=O)c21,.,i,i,.,.,.
C=CCNc1ncnc2c1ncn2[C@H]1CN(Cc2ccco2)C[C@@H](CO)O1,.,i,i,?,.,9.0%
COc1cc2nc(N3CCCN(C)CC3)nc(N(C)C)c2cc1OC,.,.,.,-22.1%,.,-17.2%
COc1cc(C2CC(=O)N(Cc3cccc(F)c3)c3ccccc3S2)cc(OC)c1OC (stereo not given),.,?,16.4µM*,.,.,.
O=C(N[C@@H](Cc1ccccc1)C(=O)NC1CCCCCC1)c1ccco1,-3.8%,?,5.17µM*,-20.1%,1.0%,-20.5%
CC1CCN(Cc2c(C(=O)N/N=C/c3cccc(Cl)c3)nnn2-c2nonc2N)CC1,?,i,i,4.0%,-8.1%,-7.7%
CCN(CC)CCCNC(=O)CN1C(=O)CCn2nc(-c3cn(C)c4ccccc34)cc21,.,i,i,.,.,.
CC(=O)N1CCN(c2ccc(NC(=O)c3ccc([N+](=O)[O-])cc3Cl)cc2)CC1,4.0%,i,i,20.8%,-0.8%,13.0%
COc1ccc(-c2noc(CSc3nnc(-c4ccncc4)n3-c3ccc(C)cc3)n2)cc1,.,i,i,.,.,.
Cc1nc2ccc(S(=O)(=O)N(CC(=O)Nc3cccc(F)c3)Cc3ccccc3)cc2s1,.,i,i,.,.,.
Cc1ccc(OCC(=O)Nc2nnc(SCc3cc(=O)c4ccccc4[nH]3)s2)cc1C,.,i,?,.,.,.
COc1cc(Cl)c(CC(=O)c2c[nH]c3ccccc23)cc1OC,18.8%,13µM*,?,-10.5%,-1.4%,-7.1%
CC1(C(=O)NS(=O)(=O)c2ccccc2)CCN1C(=O)CC1CC1 (stereo not given),.,i,i,20.3%,.,12.8%
CCOc1ccccc1NC(=O)c1ccc2[nH]c(C)c(C)c2c1,?,i,i,?,23.1µM*,?
COc1ccc2[nH]c3c(c2c1)CCN1C(=O)N([C@@H](C)C(=O)NCCc2ccc(F)cc2)C(=O)[C@]31C,?,11.6µM*,?,-3.7%,?,-0.7%
Clc1ccccc1Cn1nnc2c(N3CCOCC3)nc(C3CC3)nc21,-3.5%,i,3.66µM*,-0.5%,-6.9%,2.2%
Cn1c(SCc2ccc(Cl)cc2)nnc1-c1ccc(NC(=O)CCc2ccccc2)cc1,.,i,i,.,.,.
CC1(C)N=C(N)N=C(N)N1c1cccc(C#N)c1,15.0%,16.4µM*,i,?,?,0.231µM*
Clc1cccc(-c2cc3nc4c(c(N5CCOCC5)n3n2)CCCC4)c1,-0.3%,i,i,-15.9%,-4.4%,-29.9%
CN(C)CCNc1oc(-c2ccc(COc3ccc(Cl)cc3)o2)nc1C#N,.,i,i,.,.,.
SMILES,MCF10A rerep,KB-3-1 tox,KB-V1 cytotox,HT1080NT lethal,SW480 rerep,HT1080 IDH1KD tx
O=C(Nc1cccc(C(F)(F)F)c1)N(Cc1ccc(Cl)cc1)CC(O)C(F)(F)F (stereo not given),?,?,?,16.4µM*,28.9%,18.4µM*
COc1cc(C)cc(OC)c1OCC(=O)Nc1cc(C)on1,-1.6%,i,20.6µM*,-2.0%,-5.2%,-1.4%
Cc1cc(C)nc(NC(N)=NCCc2ccccc2)n1,18.4µM*,5.17µM*,i,10.3µM*,16.4µM*,23.1µM*
O=C(Cn1c(=O)n(Cc2nc(-c3ccccc3)no2)c(=O)c2cc3c(cc21)OCO3)Nc1cccc(C(F)(F)F)c1,.,?,i,.,.,.
CCOC(=O)c1c(C)[nH]c(C)c1S(=O)(=O)N1CCC(C(=O)N2CCN(c3cc(C)ccc3C)CC2)CC1,.,16.4µM*,i,.,.,.
Cc1nn(Cc2ccc(Cl)c(Cl)c2)c(C)c1NC(=O)c1cc(-c2ccc3c(c2)OCO3)on1,5.8µM*,?,i,?,16.4µM*,?
COc1cc(/C=C/C(=O)Nc2cc(C(F)(F)F)ccc2Cl)cc(OC)c1OC,3.6%[9.22 µM],?,?,-28.5%,?,?
O=C(c1cc(COc2ccc(F)cc2F)on1)N1CCN(C2CCCC2)C(=O)C1,12.2%,i,5.17µM*,2.7%,-7.4%,1.7%
Cc1ccc(C(=O)N2CCCC(c3ccc(Cl)cc3)=N2)cc1,18.4µM*,i,i,?,?,?
COc1ccc(NC(=O)C(c2ccc(OC)cc2)n2c(=O)c(-c3ccco3)nc3ccccc32)cc1 (stereo not given),.,i,?,-13.6%,.,-21.6%
Cc1sc2nc(C)n(/N=C/N(C)C)c(=O)c2c1C,0.3%,i,i,-6.2%,14.6µM*,24.9%
FC(F)(F)c1cc(-c2ccco2)nc(N2CCN(Cc3ccccc3)CC2)n1,12.6µM*,i,i,15.8%,3.5%,-25.5%
Cc1cc(C)n(-c2nc(NCC3CCCO3)c3c4c(sc3n2)COC(C)(C)C4)n1 (stereo not given),?,16.4µM*,?,-0.1%,16.8%,-8.1%
CC(C)(C)OC(=O)NCCCCCc1cn([C@@H](CO)C(=O)NCCCCCCCCCCC(=O)N2CCN(C(=O)OC(C)(C)C)CC2)nn1,?,?,i,16.4µM*,-1.5%[9.22 µM],16.4µM*
COc1cccc(C(=O)NCC(=O)OCc2cc(=O)n3nc(C)sc3n2)c1,.,i,?,.,.,.
Cc1ccc(C2=NOC(=O)/C2=C\c2ccc(C)o2)cc1,16.4µM*,i,i,13.2%,?,-0.7%
CCn1c2ccccc2c2cc(N)ccc21,?,i,i,?,16.6%,?
CC1CC(C)(C)NC(=S)N1CCCC(=O)Nc1ccc(Br)cc1 (stereo not given),3.3%,i,23.1µM*,-5.3%,-8.4%,?
CC(=O)OC1c2c(ccc3ccc(=O)oc23)OC(C)(C)C1OC(=O)CC(C)C (stereo not given),4.4%,i,11.6µM*,-6.3%,-6.8%,-4.0%
